These results are taken from ChEMBL document CHEMBL1157539, “Thousands of chemical starting points for antimalarial lead identification” (Nature, 2010).

By Inhibition is commonly meant the percentage by which the read-out fell short of the control. A lower Inhibition goes with little suppression.

What all share (assay type): functional
The test system of assay [1] is Plasmodium falciparum. As to the kind of experiment: GSK_TCMDC: Inhibition of Plasmodium falciparum 3D7 in whole red blood cells, using parasite LDH activity as an index of growth. Test compounds present at 2uM.
In assay [2] the test system is Plasmodium falciparum. As to the kind of experiment: GSK_TCMDC: Inhibition of Plasmodium falciparum Dd2 in whole red blood cells, using parasite LDH activity as an index of growth. Test compounds present at 2uM.
Assay [3] has as its system HepG2. As to the kind of experiment: GSK_TCMDC: Percent inhibition of human HepG2 cell line. Test compounds present at 10uM.

For the compound `CN(C)c1ccc(C=Cc2nc(=O)c3ccccc3o2)cc1`, the Inhibition was found to be 96% in assay [1], 97% in assay [2] and 6% in assay [3].
In the case of `COc1cccc(NC(=O)Nc2ccc(-c3oc(C(=O)NCC(c4ccccc4)N(C)C)cc3-c3ccncc3)cc2)c1.O=C(O)C(F)(F)F` (stereo not drawn), the Inhibition was 100% in assay [1], 99% in assay [2] and 6% in assay [3].
For the compound `Cc1nc2c(Nc3nc(-c4ccncc4)cs3)ncnc2n1-c1ccccc1Cl`, the values for the Inhibition in assay [1], in assay [2] and in assay [3] were 97%, 96% and 14%, respectively.
For `CC(Nc1ccnc2cc(Cl)ccc12)c1ccc(S(N)(=O)=O)cc1` (stereo not drawn) the same measures were 96%, 21% and 5%.
For `CCN(CC)CCN(Cc1ccc(-c2ccc(C(F)(F)F)cc2)cc1)C(=O)Cn1c(CCC2CCCCC2)nc(=O)c2ccccc21.O=C(O)C(O)C(O)C(=O)O` the same measures were 87%, 25% and 32%.
The corresponding values for `CCCOc1cccc(C(=O)N[C@@H](Cc2ccccc2)[C@H](O)CNCc2ccccc2OC)c1` are 95%, 61% and 11%.
Turning to `O=C(C=Cc1ccc(-c2nc3ccccc3[nH]2)cc1)NC1CCN(Cc2ccccc2)CC1`, the values for the Inhibition in assay [1], in assay [2] and in assay [3] were 99%, 88% and 15%, respectively.
For the compound `c1ccc2oc(-c3cc4ccncc4cc3OC3CCNCC3)cc2c1`, the results for the Inhibition in assay [1], in assay [2] and in assay [3] were 100%, 96% and 11%, respectively.
In the case of `COc1ccc2nccc([C@@H](O)CN3CCC(NCc4cc5cccc(OC)c5o4)CC3)c2c1.O=C(O)C(=O)O`, the Inhibition in assay [1] turned out to be 99%; in assay [2] it was 81%; in assay [3], 10%.
Regarding `CCCCCC(=O)NCC(NCCCNc1cc(=O)c2ccccc2[nH]1)c1cc(Br)cc(Br)c1` (stereo not drawn), the Inhibition in assay [1] amounted to 96%; in assay [2], 66%; in assay [3], 0%.
For the compound `CCCN(C(=O)c1ccccc1C)c1nnc(-c2ccccc2C)s1`, the Inhibition in assay [1] was 90%; in assay [2], 65%; in assay [3] it was 16%.
The corresponding values for `Cc1cc(F)ccc1[C@H]1C[C@H](N2CCOCC2)CCN1C(=O)N(C)[C@@H](C)c1cc(C(F)(F)F)cc(C(F)(F)F)c1.Cl` are 100%, 99% and 4%.
On to `CCc1cc(Cc2cnc(N)nc2N)cc(CC)c1OC`, for which the Inhibition in assay [1] worked out at 90%; in assay [2] it was 12%; in assay [3] it was 3%.
Consider `COc1ccc2nc(C)cc(NCc3cccc4ccccc34)c2c1.Cl`, for which the results for the Inhibition in assay [1], in assay [2] and in assay [3] were 100%, 72% and 28%, respectively.
Turning to `C=CCc1cc(Cc2cnc(N)nc2N)cc(CCC)c1O`, the results for the Inhibition in assay [1], in assay [2] and in assay [3] were 90%, 2% and 54%, respectively.
The corresponding values for `Cc1cc(C)cc(OCC(O)CN(Cc2cc(Cl)cc(Cl)c2)C(=O)Nc2ccccc2Cl)c1` (stereo not drawn) are 93%, 37% and 0%.
The corresponding values for `O=C(O)C(F)(F)F.c1cc(CN2CCCCC2)cc(-c2ccc(-c3nc4ccccc4[nH]3)s2)c1` are 100%, 100% and 11%.
The corresponding values for `C=C[C@H]1CN(CCCCCCC)CC[C@H]1CC(O)Cc1ccnc2cc(O)c(OC)cc12.O=C(O)C(=O)O` (stereo partly drawn) are 95%, 59% and 7%.
On to `CCCC(C)C(=O)N1CCOC(COCc2cccc(C(F)(F)F)c2)(c2ccc(Cl)cc2)C1` (stereo not drawn), for which the Inhibition came out at 97% in assay [1], 91% in assay [2] and 2% in assay [3].
The corresponding values for `COc1ccc2ncc(F)c(CCN3CCC[C@H](CNCc4ccc5c(n4)NC(=O)CS5)C3)c2n1.Cl` are 96%, 34% and 16%.
For the compound `CS(=O)(=O)Nc1ccc2[nH]cc(C3CCN(CCCCCNC(=O)/C=C/c4ccc(Cl)c(Cl)c4)CC3)c2c1`, the Inhibition was found to be 100% in assay [1], 0% in assay [2] and 1% in assay [3].
For `CN1CCCN(c2ccnc3cc4c(cc23)N(C(=O)c2ccc(Cl)cc2)CC4)CC1.Cl`, the Inhibition in assay [1] was determined as 100%; in assay [2], 0%; in assay [3] it was 0%.
As to `CC1CN(c2cnn(Cc3cccc(NC(=O)Nc4cccc(C(F)(F)F)c4)c3)c(=O)c2Cl)CC(C)N1.O=C(O)C(F)(F)F` (stereo not drawn), the figures for the Inhibition in assay [1], in assay [2] and in assay [3] were 96%, 74% and 19%, respectively.
The corresponding values for `CN1CCN(c2ccc(-c3cc(-c4ccncc4)c(-c4ccc(Cl)c(O)c4)o3)cc2)CC1.Cl` are 100%, 98% and 0%.
For `COc1cc(-c2[nH]c(-c3ccc(OCCN(C)C)cc3)cc2-c2ccncc2)ccc1Cl.Cl` the same measures were 93%, 33% and 3%.
For `CCN1CCC(N(Cc2ccc(-c3ccc(C(F)(F)F)cc3)cc2)C(=O)Cn2c(CCc3cccc(F)c3F)cc(=O)c3cn(C)nc32)CC1.O=C(O)C(O)C(O)C(=O)O`, the Inhibition in assay [1] turned out to be 95%; in assay [2], 87%; in assay [3] it was 27%.
For `Cc1noc(C)c1C(=O)N1CCCC(c2[nH]c3c(C)cccc3c2-c2ccncc2)C1.Cl` (stereo not drawn) the same measures were 100%, 100% and 16%.
As for `COc1ccc2nc3cc(Cl)ccc3c(NCCNCC(O)CO)c2n1.Cl` (stereo not drawn), the Inhibition in assay [1] was 100%; in assay [2] it was 100%; in assay [3] it was 12%.
Turning to `CN1CCN(CCCN(Cc2ccc(-c3ccc(CNC4CCCC4)cc3)cc2)C(=O)CCC2CCCC2)CC1.O=C(O)C(F)(F)F`, the values for the Inhibition in assay [1], in assay [2] and in assay [3] were 98%, 96% and 92%, respectively.
The corresponding values for `COCCCNc1nc2cc(OC)c(OC)cc2c2nc(-c3ccccc3)nn12` are 95%, 97% and 6%.
`Cl.Oc1c(Cl)cc(-c2ccccc2)cc1CNC1CCCCC1`: the Inhibition amounted to 97% in assay [1], 95% in assay [2] and 5% in assay [3].
The corresponding values for `Cc1cc(N)c2cc(NC(=O)c3cccc(C(=O)Nc4ccc5nc(C)cc(N)c5c4)c3)ccc2n1.Cl` are 94%, 92% and 9%.
The corresponding values for `O=C(O)C(F)(F)F.c1ccc2[nH]c(-c3ccc(-c4ccc(CNCC5CCCO5)cc4)s3)nc2c1` (stereo not drawn) are 100%, 87% and 27%.
Turning to `Clc1ccc2c(Cl)c(CNCCCNc3nc4ccccc4[nH]3)[nH]c2c1`, the Inhibition in assay [1] is recorded as 100%; in assay [2], 7%; in assay [3], 38%.
The corresponding values for `COc1ccc(CNCc2cccc(-c3cccc(-c4nc5cccc(C)c5[nH]4)c3)c2)cc1.O=C(O)C(F)(F)F` are 100%, 60% and 31%.
Take `COCCNCc1ccc(-c2ccc3c(Nc4ccc(F)cc4Cl)ccnc3c2)o1`: the Inhibition stood at 100% in assay [1], 100% in assay [2] and 22% in assay [3].
With `Cc1nc2nc(N)nc(N)c2c(C)c1Cc1ccc(C(N)=O)cc1.Cl`, the Inhibition worked out at 97% in assay [1], 0% in assay [2] and 55% in assay [3].
The corresponding values for `c1ccc(Oc2ccc(Nc3ccnc4cc(-c5ccc(CN6CCCCC6)o5)ccc34)cc2)nc1` are 100%, 100% and 18%.
Take `COc1cccc(COCC(O)CN(CCc2ccccn2)C(=O)c2ccccc2F)c1` (stereo not drawn): the results for the Inhibition in assay [1], in assay [2] and in assay [3] were 97%, 30% and 61%, respectively.
`CC(C)c1sc(N2CCN(C)CC2)nc1C(=O)Nc1ccc(F)cc1C(F)(F)F.O=C(O)C(F)(F)F`: the Inhibition in assay [1] is listed as 100%; in assay [2], 99%; in assay [3], 3%.
As to `Nc1ccc2[nH]cc(C3CCN(CC4CCC(NC(=O)/C=C/c5ccccc5Cl)CC4)CC3)c2n1` (stereo not drawn), the values for the Inhibition in assay [1], in assay [2] and in assay [3] were 100%, 45% and 7%, respectively.
With `CC(=O)Nc1ccc(CN2CCC(NC(=O)c3ccc(-c4cccc(OC(C)C)c4)s3)CC2)cc1.O=C(O)C(F)(F)F`, the values for the Inhibition in assay [1], in assay [2] and in assay [3] were 89%, 13% and 14%, respectively.
For `COc1ccc2nccc([C@@H](O)CN3CCC(NC(=O)/C=C/c4cccc(NC(C)=O)c4)CC3)c2c1` the same measures were 90%, 60% and 5%.
With `O=C(Nc1ccc(OC2CCN(Cc3ccsc3)CC2)c(Cl)c1)c1ccc(F)cc1.O=C(O)C(F)(F)F`, the Inhibition in assay [1] was found to be 98%; in assay [2], 83%; in assay [3], 31%.
The corresponding values for `COc1cccc(C(=O)Nc2ccc(-c3nc4ccccc4[nH]3)cc2)c1` are 95%, 19% and 28%.
For `CN(CCCCCN1CCC(NC(=O)Nc2ccc(Oc3ccccc3)cc2)C1)C(=O)/C=C/c1ccc(Cl)c(Cl)c1` (stereo not drawn) the same measures were 98%, 14% and 50%.
Regarding `NC1CCN(Cc2ccc(-c3ccc(-c4nc5cc(F)ccc5[nH]4)cc3)cc2)C1.O=C(O)C(F)(F)F` (stereo not drawn), the Inhibition in assay [1] is 98%; in assay [2] it was 99%; in assay [3] it was 41%.
Take `CCOc1cc2ncnc(Nc3cc(Cl)c(Cl)c(Cl)c3)c2cc1OCC.Cl`: the values for the Inhibition in assay [1], in assay [2] and in assay [3] were 100%, 98% and 11%, respectively.
`CNCCCNCc1ccc(-c2ccc(F)c(Cl)c2)o1.Cl`: the Inhibition is recorded as 100% in assay [1], 12% in assay [2] and 22% in assay [3].
For `COc1ccc(CCNC(=O)c2ccc(-n3cc(NC(=O)c4cccnc4)cn3)cc2)cc1OC` the same measures were 90%, 89% and 17%.
In the case of `Cc1c(Cc2ccccc2Cl)cnc2nc(N)nc(N)c12.Cl`, the values for the Inhibition in assay [1], in assay [2] and in assay [3] were 91%, 96% and 67%, respectively.
As for `COc1ccc(CCc2ccc(-c3c(C)[nH]c(C)c(Cl)c3=O)cc2)cc1OC`, the Inhibition in assay [1] worked out at 99%; in assay [2] it was 97%; in assay [3], 0%.
The corresponding values for `COc1ccc(-c2cccc(CNC3CCN(CC4Cn5c(=O)ccc6ccc(F)c4c65)CC3)c2)cc1.O=C(O)C(F)(F)F` (stereo not drawn) are 100%, 74% and 22%.
`O=C(/C=C/c1ccc(Cl)c(Cl)c1)NCCCCCN1CCC(C(=O)Nc2ccc(F)c(Cl)c2)CC1`: the figures for the Inhibition in assay [1], in assay [2] and in assay [3] were 100%, 0% and 25%, respectively.
For `O=C(/C=C/c1ccc(Cl)c(Cl)c1)N1CCN(C(=O)Nc2ccc(C(F)(F)F)cc2)CC1` the same measures were 98%, 100% and 47%.
For `COc1cc2nc(NCCn3nc(C)cc3C)nc(NCCc3ccccc3)c2cc1OC`, the Inhibition in assay [1] worked out at 100%; in assay [2] it was 100%; in assay [3] it was 28%.
In the case of `CCCCCCCCN1CCN(CCCCCCNc2c3ccccc3nc3ccccc23)CC1.Cl`, the Inhibition in assay [1], in assay [2] and in assay [3] was 100% in each case.
As to `Cn1cnc(CCNC(=O)c2ccc(-c3cccc(-c4nc5cc(C(F)(F)F)ccc5[nH]4)c3)cc2)c1`, the Inhibition was 100% in assay [1], 93% in assay [2] and 25% in assay [3].
Consider `Cc1ccc(CNC(=O)c2cc3c(=O)n4ccccc4nc3n(CCCN3CCOCC3)c2=N)cc1`, for which the Inhibition is 92% in assay [1], 5% in assay [2] and 21% in assay [3].
The corresponding values for `CC(C)c1ccc(NC(=O)c2ccc(CN3CCCN(CC4CCCCC4)CC3)cc2)cc1.O=C(O)C(F)(F)F` are 90%, 34% and 50%.
For `O=C(NCCN1CCCCC1)c1ccc(Nc2nccc(Nc3ccc(Oc4ccccc4)cc3)n2)cc1` the same measures were 100%, 91% and 58%.
